Screening data from PubChem BioAssay.
Sampled rows, rich in hits. Any-hit rate of the full collection: about 11%.
RORgamma inh – blocks mouse ROR gamma transcriptional activity; AID 2551; Drosophila S2 Gal4-RORgamma UAS-luciferase reporter, 20 h; Potency, µM (highest dose often 53.6 µM), for inactives: at the highest dose activity change, negative = inhibition, actives largely listed as inhibitors; 310,000 compounds, 5.4% hits; note: potency is the fitted concentration of half-maximal effect; % is set by controls: 0 for no effect and ±100 for the full control effect; nearly all actives have a fitted effect of over 60% in size
Target sequence (P51450 whole entry, looked up, the tested form may be a part): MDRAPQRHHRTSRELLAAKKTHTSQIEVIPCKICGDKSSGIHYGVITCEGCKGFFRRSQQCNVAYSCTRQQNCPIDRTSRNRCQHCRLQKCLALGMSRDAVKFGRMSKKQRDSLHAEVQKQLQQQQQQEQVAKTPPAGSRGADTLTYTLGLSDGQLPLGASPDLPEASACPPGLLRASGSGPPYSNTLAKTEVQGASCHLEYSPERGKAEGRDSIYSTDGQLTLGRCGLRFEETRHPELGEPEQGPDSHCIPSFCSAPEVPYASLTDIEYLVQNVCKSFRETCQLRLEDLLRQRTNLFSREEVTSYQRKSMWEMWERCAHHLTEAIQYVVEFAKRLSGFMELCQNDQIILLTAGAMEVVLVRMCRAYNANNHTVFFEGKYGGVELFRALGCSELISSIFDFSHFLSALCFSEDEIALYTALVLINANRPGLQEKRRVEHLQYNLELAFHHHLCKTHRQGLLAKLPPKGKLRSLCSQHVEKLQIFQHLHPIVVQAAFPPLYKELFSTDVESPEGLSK
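Luciferase reporter read in Schneider cells carrying Gal4-RORγ (mouse) and UAS-Photinus luciferase; cells given compound 1 h before 700 uM copper sulfate induction, then incubated 20 h at ambient temperature.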
MCF10A rereplic – DNA re-replication induction in MCF 10a cells. MCF 10A DNA re-replication, Hoechst nuclear intensity, 48 h. Potency, µM (highest dose often 46.1 µM), for the others: at the highest dose activity, positive = re-replication, usual class: activators. 350,000 compounds, 2.9% hits; note: potency is the fitted concentration of half-maximal effect; % of control where 0% means no effect; nearly all actives have a fitted effect of over 50% in size
SW480 rerep – induces DNA re-replication in SW480 colon adenocarcinoma cells | SW480 DNA re-replication, Hoechst DNA content imaging, 48 h | Potency, µM (series often up to 46.1 µM), without a hit: top-dose re-replication activation, usual class: activators | 340,000 compounds, 1.8% hits | AID 624297; note: potency is the fitted concentration of half-maximal effect; % of control where 0% means no effect; nearly all actives have a fitted effect of over 55% in size
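Cells (250 per well) received 23 nL compound or DMSO by pin tool and were kept 48 hr at 37 C, 5% CO2. Nuclei were then stained with Hoechst for 40 min and scanned for DNA content.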
IL-1B inflam inh – blocks inflammasome-driven IL-1 beta release; THP-1 LPS/ATP IL-1B secretion, AlphaLISA, 16 h; hits give low values; activity change, % at 57.5 µM; 360,000 compounds, 4.7% hits; in the data active = activity change below about -50%; inconclusive = mostly about -30% to -49%; note: % is set by controls: 0 for no effect and ±100 for the full control effect
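THP-1 cells pretreated 1 hr with compounds (up to 57.5 uM final), then stimulated with LPS (250 ng/mL final) plus ATP (1.25 mM final); secreted IL-1B measured by AlphaLISA after 16 hr, decreased signal indicating inhibition.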
Gal4-VP16 FLuc – Gal4-VP16 reporter inhibition counter-screen. Drosophila S2 Gal4-VP16 UAS-luciferase, luminescence, 20 h. Potency, µM (doses to about 53.6 µM), without a hit: at the highest dose activity, negative = inhibition, most hits filed as inhibitors. 310,000 compounds, 3.5% hits;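 note: Gal4-VP16 expression switched on by copper sulfate through the metallothionein promoter; potency is the fitted concentration of half-maximal effect; % is set by controls: 0 for no effect and ±100 for the full control effect; nearly all actives have a fitted effect of over 50% in size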
* marks the source's active call; other numbers are inactive results. Unless noted, calls come from the whole dose curve; as a rule, active = well fitted curve in the direction sought with a large enough effect; inconclusive = small, poorly fitted or top-dose-only effect, or another doubt; inactive = no such curve, though single readings can be large; an effect the other way counts as inactive or inconclusive.

What do the screens show for `CCN(CC)CCn1nc2c3c(cccc3c1=O)-c1ccccc1-2`?
RORgamma inh: -10%; MCF10A rereplic: 21%; SW480 rerep: 9.2µM*; IL-1B inflam inh: -99*; Gal4-VP16 FLuc: -6%

Results for CC(C)(C)c1ccc(/C=C/C(=O)N2CCCCC2)cc1 ?
RORgamma inh: 30%; MCF10A rereplic: inconclusive; SW480 rerep: 12%; IL-1B inflam inh: -6; Gal4-VP16 FLuc: inconclusive

How did N=C1S/C(=C\c2ccc(-c3cccc(Cl)c3)o2)C(=O)N1c1nccs1 do in these assays?
RORgamma inh: 0.14µM*; MCF10A rereplic: inconclusive; SW480 rerep: inconclusive; IL-1B inflam inh: -14; Gal4-VP16 FLuc: -83%

Results for C=CCNC(=S)NCc1ccccc1 ?
RORgamma inh: 16%; MCF10A rereplic: -3%; SW480 rerep: -6%; IL-1B inflam inh: 7; Gal4-VP16 FLuc: -12%

How did COc1ccc(CN2CCC3C=CCC(C(=O)O)C3C2=O)cc1OC (centres undefined) do in these assays?
RORgamma inh: -13%; Gal4-VP16 FLuc: -7%

What do the screens show for `O=C(Nc1ccc2oc(-c3ccncc3)nc2c1)c1ccc([N+](=O)[O-])o1`?
RORgamma inh: -37%; MCF10A rereplic: 4.1µM*; SW480 rerep: 2.6µM*; IL-1B inflam inh: -91*; Gal4-VP16 FLuc: -13%

How did CCNc1ncc2nc(-c3ccc(F)cc3)c(=O)n(-c3ccc(OC)cc3)c2n1 do in these assays?
RORgamma inh: -22%; Gal4-VP16 FLuc: -11%

How did Cc1cc(C)cc(C(=O)N/N=C/c2ccoc2)c1 do in these assays?
RORgamma inh: 1%; MCF10A rereplic: -4%; SW480 rerep: -10%; IL-1B inflam inh: -11; Gal4-VP16 FLuc: 8%

What do the screens show for `CCn1ncc(Cl)c1C(=O)NC(=S)Nc1ccccc1Br`?
RORgamma inh: 8.9µM*; MCF10A rereplic: 17%; SW480 rerep: 0%; IL-1B inflam inh: -85*; Gal4-VP16 FLuc: 8.9µM*

How did COc1ccc(OCc2cc(C(=O)NCC3CCOCC3)no2)c(Cl)c1 do in these assays?
RORgamma inh: 33%; MCF10A rereplic: 2%; SW480 rerep: inconclusive; IL-1B inflam inh: -20; Gal4-VP16 FLuc: 5%

How did Cc1cccc2cc(C#N)c(NCCNC(=O)c3ccccc3)nc12 do in these assays?
IL-1B inflam inh: -26

What do the screens show for `Cc1cc(C)nc(N/N=C/C(Cl)=C/c2ccccc2)n1`?
RORgamma inh: -6%; MCF10A rereplic: -1%; SW480 rerep: 0%; IL-1B inflam inh: -51*; Gal4-VP16 FLuc: inconclusive

Results for COc1cccc(NC(=O)c2ccc(NCCCN3CC(C)CC(C)C3)c([N+](=O)[O-])c2)c1 (centres undefined) ?
RORgamma inh: -6%; MCF10A rereplic: -10%; SW480 rerep: 24%; IL-1B inflam inh: -7; Gal4-VP16 FLuc: -14%

Results for O=C(COC(=O)c1ccc(Cl)cc1[N+](=O)[O-])NNC(=O)c1cccs1 ?
MCF10A rereplic: -1%; SW480 rerep: -11%; IL-1B inflam inh: 8

What do the screens show for `O=C(NCCc1ccccc1)c1ccc2c(c1)OCO2`?
RORgamma inh: 2.8µM*; MCF10A rereplic: 1%; SW480 rerep: 6%; IL-1B inflam inh: -6; Gal4-VP16 FLuc: 5µM*

How did O=C(/C=C/c1cccc([N+](=O)[O-])c1)c1cccs1 do in these assays?
RORgamma inh: inconclusive; MCF10A rereplic: 3.3µM*; SW480 rerep: 5.8µM*; IL-1B inflam inh: -88*; Gal4-VP16 FLuc: inconclusive

Results for Nc1nc(SCC(=O)Nc2cccc(Oc3ccccc3)c2)n[nH]1 ?
RORgamma inh: inconclusive; MCF10A rereplic: 28%; SW480 rerep: -4%; IL-1B inflam inh: -21; Gal4-VP16 FLuc: -6%

Results for C[C@@H](C(=O)Cc1ccc2ccccc2c1)[C@@H]1C[C@@]1(C)[C@@H](NP(=O)(c1ccccc1)c1ccccc1)c1ccccc1 ?
RORgamma inh: -10%; Gal4-VP16 FLuc: -2%

Results for N#C/C(=C\c1c(Cl)cccc1Cl)c1nn(-c2ccccc2)c(-n2cccc2)c1C#N ?
RORgamma inh: 9%; MCF10A rereplic: 16µM*; SW480 rerep: -7%; IL-1B inflam inh: -29; Gal4-VP16 FLuc: 3%

How did CCc1ccc(S(=O)(=O)N2CCCC(N3CCN(c4ccc(OC)cc4)CC3)C2)cc1 (centres undefined) do in these assays?
RORgamma inh: inconclusive; MCF10A rereplic: -2%; SW480 rerep: 7%; IL-1B inflam inh: -16; Gal4-VP16 FLuc: inconclusive

How did Cc1cccc(NC(=O)C2CCN(S(=O)(=O)c3cccc4nonc34)CC2)c1 do in these assays?
RORgamma inh: 23%; MCF10A rereplic: 24%; SW480 rerep: inconclusive; IL-1B inflam inh: -8; Gal4-VP16 FLuc: -8%

How did O=C(CSC(=O)c1ccccc1)Nc1ccccc1F do in these assays?
MCF10A rereplic: 9%; SW480 rerep: -5%; IL-1B inflam inh: 9

How did O=C(Nc1ccc(NC(=O)c2ccccc2F)cn1)c1ccco1 do in these assays?
RORgamma inh: 14µM*; MCF10A rereplic: 10%; SW480 rerep: -7%; IL-1B inflam inh: -17; Gal4-VP16 FLuc: 13µM*

What do the screens show for `C/C(=C\C[Si](C)(C)C)CCC=O`?
RORgamma inh: 12%; Gal4-VP16 FLuc: -13%

How did Cc1cc(CNC(=O)[C@@H]2C[C@H]2[C@@H](NP(=O)(c2ccccc2)c2ccccc2)c2ccccc2)nn1C do in these assays?
RORgamma inh: 1%; Gal4-VP16 FLuc: 0%

What do the screens show for `COc1cccc(-c2ccc(NC(=O)C3CCCN(Cc4cnn(C(C)C)c4)C3)cc2)c1` (centres undefined)?
RORgamma inh: -32%; MCF10A rereplic: 18µM*; SW480 rerep: inconclusive; IL-1B inflam inh: -79*; Gal4-VP16 FLuc: -21%

How did CCCn1c(NC(=S)Nc2ccccc2)nc2ccccc21 do in these assays?
RORgamma inh: 1µM*; MCF10A rereplic: inconclusive; IL-1B inflam inh: -26; Gal4-VP16 FLuc: 1.1µM*

How did O=C(Nc1ccc(N2CCOCC2)c(Cl)c1)c1c(F)c(F)c(F)c(F)c1F do in these assays?
RORgamma inh: -38%; MCF10A rereplic: inconclusive; SW480 rerep: inconclusive; IL-1B inflam inh: -12; Gal4-VP16 FLuc: inconclusive

Results for Cc1ccc2nc3c(cc2c1)c(NC(=O)c1ccccn1)nn3CC(C)C ?
RORgamma inh: 1.8µM*; MCF10A rereplic: -2%; SW480 rerep: -4%; IL-1B inflam inh: -17; Gal4-VP16 FLuc: 5µM*

What do the screens show for `COc1ccc(-c2noc(CCCC(=O)NC3CCCC3)n2)cc1`?
RORgamma inh: 4.5µM*; MCF10A rereplic: -20%; SW480 rerep: -9%; IL-1B inflam inh: -13; Gal4-VP16 FLuc: 14µM*

How did Cc1nnc(NC(=O)CSC2CCCCC2)s1 do in these assays?
RORgamma inh: 22µM*; MCF10A rereplic: 2%; SW480 rerep: -10%; IL-1B inflam inh: 3; Gal4-VP16 FLuc: -20%
